HSP90 inh: HSP90 refolding inhibition in rabbit reticulocyte lysate; inhibition, % at 5.6 µM; luciferase refolding luminescence, 3 h; AID 1789; actives 0.91% (n = 290,000);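 active means inhibition above the screen-wide mean plus 3 SD, computed separately per campaign, cut at about 16% in these data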;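 further: 0% = DMSO wells and 100% = 60 µM geldanamycin wells; inhibitors lower the luminescence because luciferase stays unfolded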
SENP7 block: SENP7 protease inhibition | recombinant SENP7, Z-RLRGG-aminoluciferin luminescence, 40 min | inhibition, % at 5 µM | actives 1.5% (n = 330,000) | AID 434973;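 active means inhibition above about 50% at the single test dose, limit read from the data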;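 further: plate controls were DMSO with enzyme for no effect and no enzyme buffer wells for full effect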
Target sequence (Q9BQF6 706-1050 limits assumed): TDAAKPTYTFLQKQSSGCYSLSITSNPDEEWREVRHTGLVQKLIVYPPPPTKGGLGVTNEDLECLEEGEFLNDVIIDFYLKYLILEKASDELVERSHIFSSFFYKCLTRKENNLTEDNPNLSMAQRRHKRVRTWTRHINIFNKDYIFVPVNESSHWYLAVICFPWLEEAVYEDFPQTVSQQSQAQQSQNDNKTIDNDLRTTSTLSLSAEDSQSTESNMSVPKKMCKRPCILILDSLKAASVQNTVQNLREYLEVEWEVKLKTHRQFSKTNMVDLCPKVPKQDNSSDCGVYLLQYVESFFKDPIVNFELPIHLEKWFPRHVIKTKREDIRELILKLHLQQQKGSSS
SENP8 block-1: inhibitors of human SENP8 protease. inhibition, % at 20 µM. actives 0.64% (n = 360,000). Q96LD8. recombinant SENP8, Nedd8 substrate fluorescence; in the data active means inhibition mostly above about 40%, no sharp cut-off; inactive means mostly below about 27%
Platelet DG rel: platelet dense granule release activity; human platelet-rich plasma, SFLLRN dense granule ATP release, luminescence; inhibition, %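 (compounds screened at 7.5 µM in platelet-rich plasma)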; AID 1663; actives 0.22% (n = 300,000);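 active means mean replicate score, as percent of positive control, at or above 50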
SENP8 block-2: blocks the human protease SENP8. Q96LD8. purified SENP8, Z-RLRGG-aminoluciferin cleavage, luminescence. inhibition, % at 10 µM. actives 1.2% (n = 330,000); in the data active means inhibition above about 50%
SENP6 inh: blocks the human protease SENP6 | inhibition, % at 10 µM | AID 2599 | Recombinant SENP6 catalytic domain, aminoluciferin luminescence | actives 1.8% (n = 330,000) | Q9GZR1;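 active means inhibition above about 50% at the single tested dose, limit read from the data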;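 further: plate controls were DMSO wells with enzyme for no effect and DMSO wells lacking enzyme for full effect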
SENP8 inh conf: confirmation of human SENP8 protease inhibitors; shares compounds with SENP8 block-1; purified SENP8, Nedd8-AMC/pro-Nedd8 cleavage fluorescence, 30 min; inhibition, % at 25 µM; actives 15% (n = 1,400); AID 624319; in the data active means inhibition mostly above about 39%, no sharp cut-off; inactive means mostly below about 34%
* = called active by the depositor; i = inactive; . = no result shown. In the library only some 2.8% were active in any assay of this set; here they are far more common.

SMILES	HSP90 inh	SENP7 block	SENP8 block-1	Platelet DG rel	SENP8 block-2	SENP6 inh	SENP8 inh conf
CCCCCCC#Cc1ccc2c(c1)COc1c3ccccc3nn1-2	.	-6	10	0	-14	-15	.
O=S(=O)(CCNCc1ccco1)NC1CCCCC1	.	.	10	.	.	.	.
COc1ccc(C(=O)N/N=C/c2ccc(OC)c(COc3ccc(F)cc3)c2)cc1	1	12	-80	-20	-6	-6	.
CC(=O)c1cccc(NC(=O)C2CCCN2S(=O)(=O)c2cccs2)c1 (stereo not given)	.	.	41*	.	.	.	17
CC(=O)Nc1ccc2nc(-c3ccccn3)[nH]c2c1	2	10	i	.	-3	5	.
CC(=O)Nc1ccc(NC(=O)CCc2ccc(C)o2)cc1	0	3	10	-18	3	-15	.
CCc1cccc2c1Sc1ccccc1CC2N1CCNCC1 (stereo not given)	.	12	44*	24	-11	-36	14
CCN(C(=O)CN1CCCCC1C)c1c(N)n(Cc2ccccc2)c(=O)[nH]c1=O (stereo not given)	.	-8	11	.	-17	-10	.
COc1cccc(NC(=O)c2ccc(-n3cnnn3)cc2)c1	-1	5	4	3	-7	2	.
CC(=O)N/N=C(\C)C1COc2ccccc2O1 (stereo not given)	0	5	41*	3	5	-3	6
CCOc1ccc(S(=O)(=O)NCCC(=O)NCC(c2ccc(OC)cc2)N2CCOCC2)cc1 (stereo not given)	.	.	51*	.	.	.	-8
CC1CCCC(NC(=O)c2cccs2)C1C (stereo not given)	.	-12	7	.	-10	-19	.
Cc1cc(=O)oc(C)c1C(=O)NCCC(C)C	2	-9	19	-10	-9	-9	.
CCN1CCN(CCNC(=O)Cn2c(=O)c3cccn3c3ccc(F)cc32)CC1	2	1	-3	-3	8	5	.
CCN(CC)C(=O)Cc1ccccc1	.	-6	42*	-3	0	-22	14
CC1(/[N+]([O-])=C/c2ccc(Cl)cc2Cl)CCCCC1=O (stereo not given)	-1	5	46*	2	6	19	0
COc1cc(SC#N)ccc1N=Cc1c(C)[nH]n(-c2ccc(Cl)cc2)c1=O	9	-2	61*	12	-14	8	12
COc1ccc(OS(=O)(=O)c2c(C)noc2C)cc1	3	4	48*	21	-1	-4	16
CCOc1nc(OCC)c2[nH]c(C(=O)O)c(Br)c2n1	.	.	2	.	.	.	.
CC(=O)Oc1ccc2nc(/C=C/c3ccc(C=O)cc3)oc(=O)c2c1	1	-6	-127	2	-5	-5	.
CCNc1nc(NC(C)C)nc(N(C#N)C(C)C(=O)N(C)C)n1 (stereo not given)	2	4	45*	.	7	17	-10
CCN(C(=O)CSc1n[nH]c(N)n1)c1cccc2ccccc12	.	2	8	.	0	-6	.
CCN(CC)c1ccc(N=Cc2c(C)[nH]c3ccccc23)cc1	5	0	60*	11	-10	11	8
CC1=NN(c2ccc(Cl)c(C(=O)O)c2)C(=O)C1	5	17	70*	-1	3	11	17
O=C(OCC(=O)N1CCCC1)c1cccs1	-2	4	48*	7	-3	-2	19
COc1ccc(CNC(=O)[C@@H](NC(=O)C2CCN(C(=O)[C@@H](N)Cc3ccccc3)CC2)C(C)C)cc1	0	6	54*	0	2	2	16
COc1cccc(NC(=S)N/N=C2\CC3CCC2(C)C3(C)C)c1 (stereo not given)	-3	8	7	-1	-6	-13	.
Oc1ccc(N2CCN(Cc3ccc(OCCCN4CCCCC4)cc3)CC2)cc1	4	-9	40*	0	-3	9	13
CCN1CCN(C(=O)Cn2nc(C)c3sc4ccccc4c3c2=O)CC1	-6	5	-76	-3	7	-7	.
CNc1ccc(/C=C2\COc3ccccc3C2=O)cc1[N+](=O)[O-]	1	-18	50*	5	-6	-8	14

Screens as filed in PubChem BioAssay.
